Assay outcomes deposited in PubChem by National Center for Advancing Translational Sciences (NCATS).
KB-3-1 tox = KB-3-1 parental cell cytotoxicity; AID 1347075; Potency, µM (highest dose often 46.1 µM), usual class: cytotoxic; 400,000 compounds, 1.4% hits; KB-3-1 viability, CellTiter-Glo ATP luminescence, 72 h; note: nearly all actives have a fitted effect of over 60% in size
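KB-3-1 cells, DMEM (no phenol red) + 10% FBS; compound by pin transfer, 72 h, 37 °C. Readout: CellTiter-Glo luminescence after 10 min. Data normalized, curve-fitted.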
HT1080NT lethal = kills 2HG-producing HT-1080-NT fibrosarcoma cells. HT-1080-NT fibrosarcoma viability, CellTiter-Glo ATP luminescence, 48 h. Potency, µM (highest dose often 46.1 µM), most hits filed as cytotoxic. 360,000 compounds, 1.6% hits;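 note: NT is the 2HG producing partner of a matched IDH1 knockdown line; nearly all actives have a fitted effect of over 55% in size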
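Compounds were tested in concentration-response format on HT-1080-NT cells for 48 hours at 37 degrees C. Cell viability came from CellTiter-Glo luminescence; curves were classified by r2, response magnitude and activity.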
SW480 rereplic = induces DNA re-replication in SW480 colon adenocarcinoma cells; SW480 DNA re-replication, Hoechst DNA content imaging, 48 h; 340,000 compounds, 1.8% hits; Potency, µM (series often up to 46.1 µM), actives largely listed as activators; note: nearly all actives have a fitted effect of over 55% in size
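250 cells/well; 23 nL cpd via pin tool; 48 hr, 37 C, 5% CO2; Hoechst 40 min; imager read of total nuclear intensity, ex 405/em 500-530 nm.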
HT1080 IDH1KD tx = HT-1080 IDH1 knockdown cell toxicity (counter line); Potency, µM (highest dose often 46.1 µM), actives largely listed as cytotoxic; HT-1080 IDH1 knockdown viability, ATP luminescence, 48 h; 360,000 compounds, 2% hits
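% activity derives from luminescence (CellTiter-Glo), normalised to DMSO and no-cell wells. HT-1080-IDH1KD cells, 750/well, had 48 h compound exposure at 37 °C.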
KB-V1 MDR tox = KB-V1 MDR subline cytotoxicity. KB-V1 MDR cells viability, CellTiter-Glo, 72 h. Potency, µM (doses to about 46.1 µM), actives largely listed as cytotoxic. 400,000 compounds, 3.4% hits; note: nearly all actives have a fitted effect of over 60% in size
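Luminescent ATP read-out (CellTiter-Glo, 10 min) measures survival of drug-selected KB-V1 MDR cells after 72 h, 37 degrees C compound exposure. Medium: phenol-red-free DMEM, 10% FBS. Values from fitted concentration-response curves.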
MCF10A rereplic = induces DNA re-replication in MCF 10a normal breast cells; MCF 10A DNA re-replication, Hoechst nuclear intensity, 48 h; Potency, µM (top dose mostly 46.1 µM), actives largely listed as activators; 350,000 compounds, 2.9% hits; AID 624296; note: nearly all actives have a fitted effect of over 50% in size
Each line names hits and unclear results; the compound was inactive in the other large screens. Most compounds without a hit are left out; they make up all but 7.9% or so of the library. Calls come from the whole dose curve; as a rule, active = well fitted curve in the direction sought with a large enough effect; inconclusive = small, poorly fitted or top-dose-only effect, or another doubt; inactive = no such curve, though single readings can be large; an effect the other way counts as inactive or inconclusive.

CC(=O)C1=C(C)N(Cc2ccco2)C(=O)C1(NC(=O)C1CCCCC1)C(F)(F)F (stereo not given)	KB-V1 MDR tox 18µM
COc1ccc(-n2c3c(cc(C(=O)NC4CCSC4=O)c2=O)C(=O)CC(C)(C)C3)cc1 (stereo not given)	none
COCCCn1c(=N)c(C(N)=S)cc2c(=O)n3cccc(C)c3nc21	SW480 rereplic 16.4µM, MCF10A rereplic inconclusive
O=C(CCNC(=O)Cn1ccc2ccccc2c1=O)NCCN1CCN(c2cccc(Cl)c2)CC1	none
CC(Oc1ccccc1F)C(=O)NNC(=O)C1CC(=O)N(c2ccc3c(c2)OCCO3)C1 (stereo not given)	none
O=C(Oc1ccc(N(Cc2cccs2)C2=NS(=O)(=O)c3ccccc32)cc1)c1ccccc1	KB-V1 MDR tox 16µM
O=C(O)CSCC(=O)NCc1c(Cl)cccc1Oc1ccccc1	KB-3-1 tox inconclusive
O=C(/C=C/c1ccc(F)cc1)Nc1cc(S(=O)(=O)N2CCOCC2)ccc1N1CCCC1	SW480 rereplic inconclusive
O=C(N/N=C/c1ccc(N2CCOCC2)o1)c1cccc(C(F)(F)F)c1	SW480 rereplic inconclusive, MCF10A rereplic 20.6µM
CCOC(=O)/C=C1/SCC(=O)N1CC(=O)NC12CC3CC(CC(C3)C1)C2	MCF10A rereplic inconclusive
O=c1oc2ccccc2cc1-c1nc2c(s1)CCc1ccccc1-2	SW480 rereplic 21µM, MCF10A rereplic inconclusive
COc1cc([N+](=O)[O-])ccc1N	none
CC(C)(C)NC(=O)COC(=O)c1ccc(F)cc1Cl	none
COc1cccc(NC(=O)c2sc3nc(C)c(C(=O)Nc4ccc(C)cc4C)c(-c4ccc(Br)cc4)c3c2N)c1	none (no result: HT1080NT lethal, SW480 rereplic, HT1080 IDH1KD tx, MCF10A rereplic)
COc1ccc(NC(=S)N(CCCN2CCCC2)Cc2cccn2Cc2ccc(Cl)cc2)cc1Cl	HT1080NT lethal inconclusive, SW480 rereplic 23µM, HT1080 IDH1KD tx inconclusive, KB-V1 MDR tox 18µM, MCF10A rereplic 21µM
COc1ccc2nc(NC(C)=O)sc2c1	none
Cc1cc(C)nc(NS(=O)(=O)c2ccc(NC(=O)c3cccc(N4C(=O)CCC4=O)c3)cc2)n1	HT1080NT lethal 23µM (no result: SW480 rereplic)
O=C(CNC(=O)c1cccc(F)c1)N/N=C/c1cc(Br)ccc1OC(=O)/C=C/c1ccco1	KB-3-1 tox inconclusive, HT1080NT lethal inconclusive, SW480 rereplic 5.2µM, HT1080 IDH1KD tx inconclusive
COc1ccc(-c2cc3nc(-c4ccccc4)cc(N4CCN(C(=O)c5ccccc5)CC4)n3n2)cc1	none (no result: SW480 rereplic, MCF10A rereplic)
O=C(NCc1ccc(F)cc1)c1noc2c1CCCC2	SW480 rereplic inconclusive
CCOC(=O)C(=CNc1cc(C)nn1-c1ccccc1)C(=O)OCC	KB-V1 MDR tox 4.6µM
Cc1c(NC(=O)/C=C/c2cccs2)c(=O)n(-c2ccccc2)n1C	none
COc1ccccc1OCc1ccc(C(=O)Nc2ccncc2)o1	KB-3-1 tox 23µM, HT1080 IDH1KD tx inconclusive, KB-V1 MDR tox inconclusive
COC(=O)c1[nH]cnc1C(=O)c1ccccc1	none
CCOc1ccc(N(Cc2ccc(OC)c(OC)c2)C(=O)c2ccco2)cc1	none
CC(C)c1ccc(NS(=O)(=O)c2ccc3c(c2)NC(=O)CO3)cc1	none
COc1ccc(S(=O)(=O)N(C)CC(=O)Nc2ccc(C(N)=O)cc2)cc1OC	none
Cn1cc(CN2CCC(C(O)c3cccs3)CC2)c(-c2cccc(Cl)c2)n1 (stereo not given)	HT1080 IDH1KD tx inconclusive
O=C1NC(=S)S/C1=C\c1ccc(SCc2ccccc2)o1	KB-3-1 tox inconclusive, SW480 rereplic inconclusive, KB-V1 MDR tox inconclusive, MCF10A rereplic 3.7µM
